High-throughput results: PubChem BioAssay, National Center for Advancing Translational Sciences (NCATS)
This is a sample that favours compounds with a hit; in the whole collection about 0.78% have one here.
Tb PGK inh: inhibitors of T. brucei phosphoglycerate kinase | P07378 | PGK/GAPDH coupled, Kinase-Glo luminescence, 60 min | Potency, µM (titrated, usually from 57.5 µM), most hits filed as inhibitors | 380,000 compounds, 0.043% hits | AID 602233; also: nearly all actives have a fitted effect of over 60% in size
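Recombinant glycosomal PGK reaction used 1,3-bisphosphoglycerate generated in-well by GAPDH (100nM final) in 100mM TEA pH 7.6, 5mM MgCl2, 0.01% Tween-20. After 60 minutes at room temperature, ATP was read by Kinase-Glo Plus luminescence end-point.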
GLS inh: blocks human kidney-isoform glutaminase activity. GLS enzymatic activity, qHTS titration. Potency, µM (doses to about 45.5 µM), hits mostly inhibitors. 410,000 compounds, 0.21% hits. AID 624170
Target sequence (O94925 whole entry, looked up, canonical isoform): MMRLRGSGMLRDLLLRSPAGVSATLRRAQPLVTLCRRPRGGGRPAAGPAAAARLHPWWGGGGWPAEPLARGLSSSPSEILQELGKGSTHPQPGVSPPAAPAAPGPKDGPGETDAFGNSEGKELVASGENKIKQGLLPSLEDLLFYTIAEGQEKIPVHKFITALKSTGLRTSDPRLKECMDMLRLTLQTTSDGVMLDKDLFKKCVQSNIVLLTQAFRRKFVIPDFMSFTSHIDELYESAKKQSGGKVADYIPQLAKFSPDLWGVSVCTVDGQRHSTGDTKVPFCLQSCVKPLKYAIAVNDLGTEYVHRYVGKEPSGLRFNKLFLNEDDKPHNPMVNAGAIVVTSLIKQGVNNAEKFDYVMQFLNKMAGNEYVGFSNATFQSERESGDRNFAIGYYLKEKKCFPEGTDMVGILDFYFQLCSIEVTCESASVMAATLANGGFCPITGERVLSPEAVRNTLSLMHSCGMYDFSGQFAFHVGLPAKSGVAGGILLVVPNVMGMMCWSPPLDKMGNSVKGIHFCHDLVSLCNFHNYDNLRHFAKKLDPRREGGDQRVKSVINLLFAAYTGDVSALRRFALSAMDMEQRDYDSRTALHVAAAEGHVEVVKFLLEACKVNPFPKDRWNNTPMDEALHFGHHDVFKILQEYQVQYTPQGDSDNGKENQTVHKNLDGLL
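Enzyme dispensed in phosphate buffer (45 mM, pH 8.2, 0.02% Tween-20), compounds pinned in, then 1 mM L-glutamine solution and the glutamate oxidase–HRP–Amplex Red mix added; fluorescence read immediately and again after 30 min at room temperature.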
CCT chaperon mod: modulators of cytosolic chaperonin (CCT/TRiC) activity. purified chaperonin ATPase assay, HTRF ADP detection, 30 min. activity change, % (no concentration beside the values), hits read low. 360,000 compounds, 0.3% hits; in the data active = activity change below about -30%
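First, chaperonin was dispensed at 40 nM or 20 nM final depending on batch activity. Next, compounds were pinned at 76 uM and ATP added at 10 uM. After 30 min at 37 °C, ADP detection reagents ran 30 min at ambient temperature.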
PI4K2A block: PI4K2A (human) kinase inhibition; Q9BTU6; AID 1346378; purified PI4K2A, ADP-Glo luminescence, 1 h; stronger effect = lower value; activity change, negative = inhibition, % at 76.9 µM; 420,000 compounds, 0.13% hits; in the data active = activity change below about -50%; inconclusive = mostly about -30% to -49%
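ADP-Glo luminescence measured ADP generated by PI4K2A enzyme (4 ug/mL before mixing) with 1.2 mM PI substrate (pre-mix) and 300 microM ATP (pre-mix). Tris pH7.5 buffer with MgCl2, Triton X-100; 1 h reaction at ambient temperature.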
PINK1 modulator: modulators of PINK1 expression. 410,000 compounds, 0.2% hits. PINK1 immunofluorescence, high-content cytometry, 24 h. Potency, µM (top dose mostly 76.6 µM), hits mostly activators; active = well fitted activation curve with a large enough effect; inconclusive = small, poorly fitted or top-dose-only effect; cell line not stated here; also: nearly all actives have a fitted effect of over 65% in size
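Measures PINK1 amount and localization on or inside mitochondria by immunofluorescence. Stable cells get compounds at 5 concentrations for 24 hours before fixation and staining; CCCP controls included.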
Of the large screens only hits and unclear results are named; the others gave an inactive call. Unless noted, calls follow the shape of the dose curve; as a rule, active = well fitted curve in the direction sought with a large enough effect; inconclusive = small, poorly fitted or top-dose-only effect, or another doubt; inactive = no such curve, though single readings can be large; an effect the other way counts as inactive or inconclusive.

COc1ccc(CN2CCCC(n3cc(C(=O)N4CCCCC4)nn3)C2)cc1OC (centres undefined)	none (no result: Tb PGK inh, GLS inh, CCT chaperon mod, PI4K2A block)
C/C(=N\O)[C@@H](C)NCC(C)(C)CN[C@H](C)/C(C)=N/O	none (no result: Tb PGK inh, GLS inh, CCT chaperon mod, PINK1 modulator)
CC1CCCCC1NC(=S)NC(=O)c1ccccc1Cl (centres undefined)	none
O=C(C[n+]1cc(Br)cc2ccccc21)c1ccccc1	PINK1 modulator 40µM
CC1=C(C(=O)OC(C)C)C(c2ccc(Cl)cc2)n2c(s/c(=C\c3ccc(OCC(=O)O)cc3)c2=O)=N1 (centres undefined)	Tb PGK inh inconclusive, GLS inh 11.2µM
O=C(CSc1nc2ccccc2c(=O)n1Cc1ccccc1)NCc1ccco1	PINK1 modulator 5.62µM
COc1ccc(-c2cc(C(=O)N3CCN(c4ncccn4)CC3)c3ccccc3n2)cc1OC	CCT chaperon mod -60.2
CCCCCCSc1cc(-c2nc3cc(C)ccn3c2NC2CCCCC2)ccc1OC	PINK1 modulator inconclusive
COc1ccc(Br)cc1C(=O)N/N=C/c1cccnc1	none
CCOC(=O)/C(C#N)=C/Nc1ccsc1C(=O)OC	CCT chaperon mod -49
O=C1OC2(c3ccccc31)c1cc(Br)c(O)c(Br)c1Oc1c2cc(Br)c(O)c1Br	none (no result: Tb PGK inh, GLS inh, CCT chaperon mod, PINK1 modulator)
COC(=O)c1sc(NC(=O)c2cc(-c3ccccc3)nc3ccccc23)c(C#N)c1C	PINK1 modulator 5.6µM
COc1cc(-c2cc(=O)c3c(O)c(OC)c(OC)c(O)c3o2)ccc1O	GLS inh 2.8µM
Cc1ccc(C(=O)Nc2cccc(-c3nc(CNC(=O)C4CCCCC4)c(C)o3)c2)s1	none (no result: Tb PGK inh, GLS inh, CCT chaperon mod, PI4K2A block)
c1coc(-c2ccccc2CN2CCOc3ccc(CN4CCOCC4)cc3C2)c1	none (no result: Tb PGK inh, GLS inh, CCT chaperon mod, PI4K2A block)
O=c1oc2cc(O)ccc2c2ccccc12	none
Cc1ccc2c(c1)S(=O)(=O)c1ccc3ccccc3c1N2	CCT chaperon mod -36.6
Cc1ccc(/C=C/C(=O)N2CCc3ccccc32)o1	none
CCOc1cc(/C=N/NC(=O)c2ccccn2)ccc1OC(=O)c1cccs1	none
COc1ccc2ccc3c(c2c1)N=C[C@]1(O3)N(C)c2ccccc2C1(C)C	GLS inh inconclusive, PI4K2A block -68.1
Cc1ccc(NC(C(=O)c2ccccc2)c2ccccc2)cc1 (centres undefined)	PINK1 modulator 35µM
Cc1cccc2nc(CNC(=O)CN3Cc4cc(Cl)ccc4OC(C)C3)cn12 (centres undefined)	none (no result: Tb PGK inh, GLS inh, CCT chaperon mod, PI4K2A block)
CCCCCCSc1ccc(-c2nc3cc(C)ccn3c2NC2CCCCC2)cc1	PINK1 modulator 17.8µM
Cc1ccccc1C1(CC(=O)N2CCCC(C)C2)CC(=O)N(Cc2cccnc2)C1=O (centres undefined)	none (no result: Tb PGK inh, GLS inh, CCT chaperon mod, PI4K2A block)
O=C(N/N=C/c1cc(Cl)cc([N+](=O)[O-])c1O)NC12CC3CC(CC(C3)C1)C2	Tb PGK inh 11.2µM, GLS inh 8.91µM, PINK1 modulator inconclusive
CC(O)(c1cccc(F)c1)c1nc(-c2ccccc2)cs1 (centres undefined)	none (no result: Tb PGK inh)
CC(C=NNc1ccc([N+](=O)[O-])cn1)=Cc1ccccc1	PINK1 modulator 28.2µM
Cc1ccccc1NC(=O)c1cc(C(=O)c2cc(Cl)ccc2O)cn(-c2ccccc2C)c1=O	PINK1 modulator 15.8µM
COc1ccccc1C1CN(Cc2cccc(O)c2)Cc2ccccc2O1 (centres undefined)	none (no result: Tb PGK inh, GLS inh, CCT chaperon mod, PI4K2A block)
CCCCn1cc(C(=O)c2cc(Br)ccc2O)cc(C#N)c1=O	PINK1 modulator 17.8µM
CN1CCN(C2CN(C3CCCCC3)S(=O)(=O)C2)CC1 (centres undefined)	none (no result: Tb PGK inh)
Cc1ccc(NC(=O)C(Nc2ccccc2)c2ccccc2)cc1 (centres undefined)	none
c1ccc(-c2ccc(-c3nc(-c4ccccn4)no3)cc2)cc1	PI4K2A block -94 (no result: Tb PGK inh)
CCOC(=O)c1sc(NC(=O)c2cc(-c3ccc(C)cc3)nc3ccccc23)c(C#N)c1C	PINK1 modulator inconclusive
CC(C(=O)O)N1C(=O)/C(=C/C=C/c2ccco2)SC1=S (centres undefined)	Tb PGK inh 7.94µM, GLS inh 3.98µM, PI4K2A block inconclusive
O=C(O)C1Nc2c(C(=O)N3CCOCC3)cccc2C2C=CCC12 (centres undefined)	Tb PGK inh inconclusive, GLS inh 2.51µM
